The target in assay [1] is human RAR-related Orphan Receptor gamma (RORg), RORC (gene 6097) (UniProt P51449). The assay can be described thus: ATG_RORg_TRANS: Attagene TRANS-FACTORIAL HepG2 Assay for human RAR-related Orphan Receptor gamma (RORg) (AID 2283011). A digest of the protocol:
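Reporter transcripts from a transfected RORg-GAL4 chimera in HepG2 cells were quantified 24 h after dosing by RT-PCR, 6-FAM labelling, HpaI digestion and capillary electrophoresis; increases over DMSO baseline were fitted.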

The target of assay [2] is human Thyroid Receptor alpha (THRa1), THRA (gene 7067) (UniProt P10827). The assay can be described thus: ATG_THRa1_TRANS: Attagene TRANS-FACTORIAL HepG2 Assay for human Thyroid Receptor alpha (THRa1) (AID 2283014). A digest of the protocol: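 Transcripts from GAL4-UAS-driven reporters, measured after 24 h compound exposure by RT-PCR plus capillary electrophoresis of 6-FAM-labeled fragments, were fitted for gain of signal relative to DMSO. Cells: transiently transfected HepG2 expressing NR-Gal4 chimeras.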

In assay [3] the target is human Vitamin D Receptor (VDR), VDR (gene 7421) (UniProt P11473). The assay can be described thus: ATG_VDR_TRANS: Attagene TRANS-FACTORIAL HepG2 Assay for human Vitamin D Receptor (VDR) (AID 2283022). A digest of the protocol:
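Transactivation by an exogenous VDR-Gal4 chimera in transiently transfected HepG2 cells was measured as reporter transcript level 24 hours after chemical treatment. RT-PCR products were analysed by capillary electrophoresis and fitted in the positive direction relative to DMSO.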

Assay [4] has as its target human Retinoid X Receptor beta (RXRb), RXRB (gene 6257) (UniProt P28702). The assay can be described thus: ATG_RXRb_TRANS: Attagene TRANS-FACTORIAL HepG2 Assay for human Retinoid X Receptor beta (RXRb) (AID 2283013). A digest of the protocol:
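Chimeric receptor-Gal4 activity was assessed in transiently transfected human HepG2 cells after 24 h exposure. Transcripts from GAL4-UAS reporters were quantified by fluorescent RT-PCR and capillary electrophoresis, with DMSO as negative control and baseline.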

In assay [5] the target is Retinoic acid receptor RXR-alpha (Homo sapiens) (UniProt P19793). The assay can be described thus: ATG_RXRa_TRANS: Attagene TRANS-FACTORIAL HepG2 Assay for human Retinoid X Receptor alpha (RXRa) (AID 2283012). A digest of the protocol:
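Measures exogenous chimeric NR-GAL4 activity in transfected HepG2 liver cells after 24 h of dosing. Induced reporter mRNA was detected by RT-PCR with capillary electrophoresis, and gain of signal was analysed against DMSO.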

Read-out in assay [6]: Interleukin-1 alpha (IL1a), IL1A (gene 3552)
The assay can be described thus: BSK_BE3C_IL1a: BioMAP Diversity Plus: BE3C Assay for Interleukin-1 alpha (IL1a) Biomarker Activity (AID 2283016; active = hit-call score of the fitted dose curve at least 0.9, where 1 is the maximum; inactive = score below 0.9). The conditions noted are these: primary human bronchial epithelial cells; actives raise or lower the signal. A digest of the protocol: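 Signal from IL-1a ELISA, taken 24 h after chemical dosing of human bronchial epithelial cells, is compared with DMSO as baseline using bidirectional curve fitting.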

Read-out in assay [7]: Monocyte Chemoattractant Protein-1 (MCP1), CCL2 (gene 6347)
The assay can be described thus: BSK_3C_MCP1: BioMAP Diversity Plus: 3C Assay for Monocyte Chemoattractant Protein-1 (MCP1) Biomarker Activity (AID 2283017; active = hit-call score of the fitted dose curve at least 0.9, where 1 is the maximum; inactive = score below 0.9). The conditions noted are these: primary human endothelial cells (HUVEC); actives raise or lower the signal. A digest of the protocol:
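MCP-1 was measured by ELISA 24 h after dosing in primary HUVEC 3C cultures and fitted in both directions relative to DMSO; cytotoxicity was checked by SRB total-protein staining in parallel wells.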

Read-out in assay [8]: Monocyte Chemoattractant Protein-1 (MCP1), CCL2 (gene 6347)
The assay can be described thus: BSK_4H_MCP1: BioMAP Diversity Plus: 4H Assay for Monocyte Chemoattractant Protein-1 (MCP1) Biomarker Activity (AID 2283018; active = hit-call score of the fitted dose curve at least 0.9, where 1 is the maximum; inactive = score below 0.9). The conditions noted are these: primary human endothelial cells (HUVEC); actives raise or lower the signal. A digest of the protocol:
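Endothelial cells from umbilical vein were treated with test chemical, then after 24 h MCP-1 levels were quantified by ELISA; endpoint values came from bidirectional fitting with DMSO as baseline of activity.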

Read-out in assay [9]: Human Leukocyte Antigen - DR isotype (HLADR), HLA-DRA (gene 3122)
The assay can be described thus: BSK_3C_HLADR: BioMAP Diversity Plus: 3C Assay for Human Leukocyte Antigen - DR isotype (HLADR) Biomarker Activity (AID 2283019; active = hit-call score of the fitted dose curve at least 0.9, where 1 is the maximum; inactive = score below 0.9;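 for outcome: ELISA of cell-surface HLA-DR on HUVEC 24 h after dosing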). The conditions noted are these: primary human endothelial cells (HUVEC); actives raise or lower the signal. A digest of the protocol: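 Bidirectional fitting against DMSO was applied to the HLA-DR ELISA signal from human umbilical vein endothelial cells, 24 h post-dose. Cytotoxicity came from parallel SRB total-protein staining; 3C proliferation was counted by SRB at 48 h.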

Read-out in assay [10]: Interleukin-8 (IL8), CXCL8 (gene 3576)
The assay can be described thus: BSK_3C_IL8: BioMAP Diversity Plus: 3C Assay for Interleukin-8 (IL8) Biomarker Activity (AID 2283020; active = hit-call score of the fitted dose curve at least 0.9, where 1 is the maximum; inactive = score below 0.9). The conditions noted are these: primary human endothelial cells (HUVEC); actives raise or lower the signal. A digest of the protocol: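 Endothelial primary cells of human umbilical vein origin are dosed with chemical; after 24 h the IL-8 biomarker is measured by ELISA, and concentration–response is fitted in both directions versus DMSO.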

Read-out in assay [11]: Monokine induced gamma interferon (MIG), CXCL9 (gene 4283)
The assay can be described thus: BSK_3C_MIG: BioMAP Diversity Plus: 3C Assay for Monokine induced gamma interferon (MIG) Biomarker Activity (AID 2283021; active = hit-call score of the fitted dose curve at least 0.9, where 1 is the maximum; inactive = score below 0.9). The conditions noted are these: primary human endothelial cells (HUVEC); actives raise or lower the signal. A digest of the protocol: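 Endothelial primary cells (human umbilical vein) are dosed with test chemical in the 3C system. MIG levels are measured by ELISA at 24 h and fitted in both directions relative to DMSO.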

Assay [12] is described as follows: BSK_3C_SRB: Viability Assessment in the BioMAP Diversity Plus: 3C Assay (AID 2283023; active = hit-call score of the fitted dose curve at least 0.9, where 1 is the maximum; inactive = score below 0.9;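 note: fitted both ways against DMSO so a hit may be signal rise or drop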). The conditions noted are these: primary human endothelial cells (HUVEC). A digest of the protocol:
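Cytotoxicity readout in parallel HUVEC 3C cultures: after 24 h compound exposure, cells fixed with 10% TCA, stained with 0.1% SRB and read at 560 nm. Gain or loss relative to DMSO fitted.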

Read-out in assay [13]: Matrix Metallopeptidase 1 (MMP1), MMP1 (gene 4312)
The assay can be described thus: BSK_BE3C_MMP1: BioMAP Diversity Plus: BE3C Assay for Matrix Metallopeptidase 1 (MMP1) Biomarker Activity (AID 2283024; active = hit-call score of the fitted dose curve at least 0.9, where 1 is the maximum; inactive = score below 0.9). The conditions noted are these: primary human bronchial epithelial cells; actives raise or lower the signal. A digest of the protocol: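 MMP1 signal, measured by ELISA after a 24 h chemical exposure of human primary bronchial epithelial cells, is analysed with bidirectional fitting using DMSO as negative control.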

Assay [14] is described as follows: BSK_3C_Vis: BioMAP Diversity Plus: 3C Assay for Morphology Visualization (AID 2283025; active = hit-call score of the fitted dose curve at least 0.9, where 1 is the maximum; inactive = score below 0.9;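 note: fitted both ways so gain or loss versus DMSO counts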). The conditions noted are these: primary human endothelial cells (HUVEC). A digest of the protocol:
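Morphology read by light microscopy serves as a background control for the multiplexed 3C assay in human umbilical vein endothelial cells, taken 24 h after dosing, with DMSO as the negative control and bidirectional curve fitting.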

Read-out in assay [15]: Pselectin, SELP (gene 6403)
The assay can be described thus: BSK_4H_Pselectin: BioMAP Diversity Plus: 4H Assay for Pselectin Biomarker Activity (AID 2283026; active = hit-call score of the fitted dose curve at least 0.9, where 1 is the maximum; inactive = score below 0.9). The conditions noted are these: primary human endothelial cells (HUVEC); actives raise or lower the signal. A digest of the protocol:
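Endothelial primary cells (human umbilical vein) are dosed, incubated 24 h, and assayed for surface P-selectin by ELISA; responses in either direction are fitted relative to the DMSO negative control.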

The nature of assay [16]: BSK_4H_SRB: Viability Assessment in the BioMAP Diversity Plus: 4H Assay (AID 2283027; active = hit-call score of the fitted dose curve at least 0.9, where 1 is the maximum; inactive = score below 0.9;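 note: cells exposed to compound for 24 h before staining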). The conditions noted are these: primary human endothelial cells (HUVEC). A digest of the protocol:
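HUVEC, 24 h post-dose; 10% TCA fix, 0.1% SRB stain, A560 nm. Total protein = overt cytotoxicity, parallel to biomarker read. Bidirectional fit vs DMSO baseline.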

Assay [17] can be described thus: BSK_BE3C_SRB: Viability Assessment in the BioMAP Diversity Plus: BE3C Assay (AID 2283028; active = hit-call score of the fitted dose curve at least 0.9, where 1 is the maximum; inactive = score below 0.9). The conditions noted are these: primary human bronchial epithelial cells. A digest of the protocol:
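Cytotoxicity read-out: SRB (0.1%) staining of TCA-fixed (10%) human lung bronchial epithelial cells, absorbance 560 nm, 24 h post-dosing. Curves fitted both directions relative to DMSO.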

Read-out in assay [18]: Thrombomodulin, THBD (gene 7056)
The assay can be described thus: BSK_3C_Thrombomodulin: BioMAP Diversity Plus: 3C Assay for Thrombomodulin Biomarker Activity (AID 2283029; active = hit-call score of the fitted dose curve at least 0.9, where 1 is the maximum; inactive = score below 0.9). The conditions noted are these: primary human endothelial cells (HUVEC); actives raise or lower the signal. A digest of the protocol:
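Endothelial cells from umbilical vein are dosed with test chemical and incubated 24 h. Thrombomodulin is then quantified by ELISA, with DMSO serving as negative control and activity baseline.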

Read-out in assay [19]: E-selectin (Homo sapiens) (UniProt P16581)
The assay can be described thus: BSK_3C_Eselectin: BioMAP Diversity Plus: 3C Assay for Eselectin Biomarker Activity (AID 2283015; active = hit-call score of the fitted dose curve at least 0.9, where 1 is the maximum; inactive = score below 0.9). The conditions noted are these: primary human endothelial cells (HUVEC); actives raise or lower the signal. A digest of the protocol: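 E-selectin ELISA readout, fitted bidirectionally relative to DMSO, taken 24 h post-dosing in HUVEC cultures of the 3C system. Overt cytotoxicity tracked with sulforhodamine B staining of parallel wells.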

Records with an inconclusive call do not appear. Calls of active or inactive are those of the source. Rule for the calls, unless noted: active = hit-call score of the fitted dose curve at least 0.9, where 1 is the maximum; inconclusive = response in the unintended direction; inactive = score below 0.9.

human Thyroid Receptor alpha (THRa1), THRA (gene 7067), sequence (P10827 whole entry, looked up, the tested form may be a part): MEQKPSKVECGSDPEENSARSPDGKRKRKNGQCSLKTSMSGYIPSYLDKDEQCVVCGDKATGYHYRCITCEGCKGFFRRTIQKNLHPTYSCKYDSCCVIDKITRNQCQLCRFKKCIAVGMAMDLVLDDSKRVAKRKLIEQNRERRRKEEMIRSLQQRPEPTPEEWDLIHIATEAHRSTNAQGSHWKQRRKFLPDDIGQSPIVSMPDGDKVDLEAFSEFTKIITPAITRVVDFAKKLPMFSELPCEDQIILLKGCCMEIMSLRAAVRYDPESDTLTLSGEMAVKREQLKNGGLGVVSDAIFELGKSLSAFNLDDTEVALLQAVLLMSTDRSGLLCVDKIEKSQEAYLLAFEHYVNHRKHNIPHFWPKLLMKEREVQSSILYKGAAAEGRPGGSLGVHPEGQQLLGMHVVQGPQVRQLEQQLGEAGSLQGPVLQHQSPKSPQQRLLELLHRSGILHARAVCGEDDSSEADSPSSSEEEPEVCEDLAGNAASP
human Vitamin D Receptor (VDR), VDR (gene 7421), sequence (P11473 whole entry, looked up, the tested form may be a part): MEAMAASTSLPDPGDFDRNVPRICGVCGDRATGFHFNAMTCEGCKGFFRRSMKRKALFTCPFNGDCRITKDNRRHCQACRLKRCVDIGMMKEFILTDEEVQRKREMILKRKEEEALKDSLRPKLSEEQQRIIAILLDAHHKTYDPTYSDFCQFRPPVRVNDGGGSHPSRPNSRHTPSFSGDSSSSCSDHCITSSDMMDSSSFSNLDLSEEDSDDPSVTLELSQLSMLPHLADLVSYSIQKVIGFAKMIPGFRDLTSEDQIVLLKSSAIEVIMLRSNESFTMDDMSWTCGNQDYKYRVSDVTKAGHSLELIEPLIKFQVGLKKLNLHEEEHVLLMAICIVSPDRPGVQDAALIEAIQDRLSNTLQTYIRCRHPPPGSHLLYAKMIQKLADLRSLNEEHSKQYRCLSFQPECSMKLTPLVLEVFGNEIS
human RAR-related Orphan Receptor gamma (RORg), RORC (gene 6097), sequence (P51449 whole entry, looked up, the tested form may be a part): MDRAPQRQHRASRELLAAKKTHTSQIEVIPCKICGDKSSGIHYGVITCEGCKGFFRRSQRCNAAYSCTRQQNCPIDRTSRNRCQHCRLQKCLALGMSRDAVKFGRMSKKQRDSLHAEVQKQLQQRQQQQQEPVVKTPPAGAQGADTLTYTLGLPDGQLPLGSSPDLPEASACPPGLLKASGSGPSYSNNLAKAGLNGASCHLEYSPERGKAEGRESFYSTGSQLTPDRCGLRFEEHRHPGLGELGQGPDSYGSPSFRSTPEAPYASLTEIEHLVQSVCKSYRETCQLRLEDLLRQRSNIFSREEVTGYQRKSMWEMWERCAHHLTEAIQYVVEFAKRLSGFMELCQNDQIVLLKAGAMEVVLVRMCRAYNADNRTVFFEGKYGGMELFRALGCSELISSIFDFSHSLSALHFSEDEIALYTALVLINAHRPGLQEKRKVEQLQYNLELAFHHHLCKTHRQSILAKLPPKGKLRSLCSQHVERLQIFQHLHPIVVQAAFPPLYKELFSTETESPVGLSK
human Retinoid X Receptor beta (RXRb), RXRB (gene 6257), sequence (P28702 whole entry, looked up, the tested form may be a part): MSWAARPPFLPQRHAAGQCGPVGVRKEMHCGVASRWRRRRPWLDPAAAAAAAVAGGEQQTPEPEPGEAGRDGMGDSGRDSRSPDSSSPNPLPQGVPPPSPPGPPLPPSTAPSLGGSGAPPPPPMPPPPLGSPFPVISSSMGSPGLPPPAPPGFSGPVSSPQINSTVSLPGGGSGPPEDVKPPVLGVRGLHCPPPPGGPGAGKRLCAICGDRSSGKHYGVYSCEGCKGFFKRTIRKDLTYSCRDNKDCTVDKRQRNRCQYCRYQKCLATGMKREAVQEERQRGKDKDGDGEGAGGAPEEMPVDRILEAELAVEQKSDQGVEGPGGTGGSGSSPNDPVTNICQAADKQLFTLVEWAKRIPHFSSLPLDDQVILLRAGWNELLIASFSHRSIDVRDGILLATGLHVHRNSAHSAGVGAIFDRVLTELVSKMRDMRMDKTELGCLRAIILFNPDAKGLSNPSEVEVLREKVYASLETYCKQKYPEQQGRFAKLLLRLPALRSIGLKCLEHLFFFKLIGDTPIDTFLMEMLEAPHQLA
E-selectin (Homo sapiens), sequence (P16581 whole entry, looked up): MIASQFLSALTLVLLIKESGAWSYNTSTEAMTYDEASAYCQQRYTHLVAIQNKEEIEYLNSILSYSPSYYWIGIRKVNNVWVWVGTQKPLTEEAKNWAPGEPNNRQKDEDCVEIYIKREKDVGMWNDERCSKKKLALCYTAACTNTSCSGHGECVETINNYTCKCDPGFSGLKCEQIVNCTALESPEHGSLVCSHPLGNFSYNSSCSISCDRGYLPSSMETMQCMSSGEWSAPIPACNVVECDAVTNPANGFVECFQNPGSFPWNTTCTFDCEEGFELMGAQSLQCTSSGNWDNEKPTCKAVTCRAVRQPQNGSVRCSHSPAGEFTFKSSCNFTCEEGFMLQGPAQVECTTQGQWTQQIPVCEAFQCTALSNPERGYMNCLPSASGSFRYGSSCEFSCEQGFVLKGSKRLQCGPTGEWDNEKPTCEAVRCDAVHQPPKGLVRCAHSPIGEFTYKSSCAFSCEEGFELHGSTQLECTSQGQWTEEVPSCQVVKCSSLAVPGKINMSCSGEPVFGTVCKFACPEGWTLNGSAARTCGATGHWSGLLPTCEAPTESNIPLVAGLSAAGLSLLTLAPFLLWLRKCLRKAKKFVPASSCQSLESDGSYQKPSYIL
Retinoic acid receptor RXR-alpha (Homo sapiens), sequence (P19793 whole entry, looked up, the tested form may be a part): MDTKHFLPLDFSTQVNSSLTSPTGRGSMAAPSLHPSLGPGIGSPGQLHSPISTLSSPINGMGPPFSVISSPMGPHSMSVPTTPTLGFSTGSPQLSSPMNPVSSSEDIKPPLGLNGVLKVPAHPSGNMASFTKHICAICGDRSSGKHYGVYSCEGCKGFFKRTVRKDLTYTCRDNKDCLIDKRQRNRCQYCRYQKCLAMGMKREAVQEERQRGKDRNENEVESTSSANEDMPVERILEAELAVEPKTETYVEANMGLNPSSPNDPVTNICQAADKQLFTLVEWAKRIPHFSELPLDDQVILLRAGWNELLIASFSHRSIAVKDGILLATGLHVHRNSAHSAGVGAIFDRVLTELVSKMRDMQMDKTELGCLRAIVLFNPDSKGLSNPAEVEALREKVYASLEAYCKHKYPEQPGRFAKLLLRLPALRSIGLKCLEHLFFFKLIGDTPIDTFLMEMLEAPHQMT

For the molecule `CCOC(=O)c1ccccc1C`, the result in assay [1] and in assay [2] was inactive.

For the molecule `CCCCNS(=O)(=O)c1ccccc1`, the molecule was classed as inactive in [1], in assay [2] and in [3].

Turning to `COCC(=O)O`, the call in [1], in [2] and in assay [3] was inactive.

As for `[Cl][Eu]([Cl])[Cl]`, the molecule was classed as inactive in assay [1] and in assay [4].

As to `CCN(CC)c1cccc(C)c1`, the molecule was called inactive in assay [1], in assay [4] and in assay [3].

As for `Cc1ccc(S(=O)(=O)N=C=O)cc1`, the molecule was called inactive in [1] and in assay [4].

On to `CCCCCCCCCCCC(=O)OCC`, for which the outcome in [1], in [4] and in assay [3] was inactive.

For the molecule `O=C(O)CC(C(=O)O)S(=O)(=O)O` (configuration not stated), the result in [1], in [5] and in assay [3] was inactive.

On to `O=S(=O)(O)c1ccc(Nc2nc(Nc3ccc(C=Cc4ccc(Nc5nc(Nc6ccc(S(=O)(=O)O)cc6)nc(N(CCO)CCO)n5)cc4S(=O)(=O)O)c(S(=O)(=O)O)c3)nc(N(CCO)CCO)n2)cc1`, for which the molecule was classed as inactive in [1], in [4] and in assay [3].

Regarding `CC1=CC(C)C(C=O)CC1` (configuration not stated), the outcome in assay [1], in [4] and in [3] was inactive.

The term AC50 denotes the midpoint of the concentration-response curve, whichever way the signal moves. Regarding `C=CCCCCCCCCC=O`, the molecule was called inactive in [1], in assay [6], in assay [7], in [8], in [9] and in [10]. For the same molecule, the result in [11], in [12], in assay [13], in assay [14], in assay [15] and in [16] was inactive. Besides, the result in [17] and in assay [18] was inactive. Besides, the AC50 in [4] was 105 µM (active).

Turning to `CCCCC(CC)COS(=O)(=O)O` (configuration not stated), the call in [1], in [2] and in assay [3] was inactive.

For `C=C(C)C1CC=C(C)CC1` (configuration not stated), the result in assay [1] and in assay [4] was inactive.

In the case of `CCCCOC(=O)C(C)CC` (configuration not stated), the molecule was called inactive in assay [1], in [4] and in assay [3].

Regarding `Cc1ccc(C)c(OCCCC(C)(C)C(=O)O)c1`, the call in assay [1] and in assay [4] was inactive.

On to `CC(=O)OC1CCCCC1C(C)(C)C` (configuration not stated), for which the molecule was classed as inactive in assay [1] and in assay [2]. For the same molecule, in assay [4], the AC50 is 58.9 µM (active).

Regarding `O=C(OCCc1ccccc1)c1ccccc1`, the result in assay [1], in assay [4] and in assay [3] was inactive.

For the molecule `CC=C(C)C=CC=C(C)C`, the molecule was classed as inactive in [1], in assay [4], in [2], in assay [6], in assay [7] and in assay [8]. The outcome in assay [10], in assay [11], in [12], in assay [13], in assay [14] and in assay [15] was inactive. In addition, the result in assay [16] and in assay [17] was inactive. Also, the AC50 is 20 µM (active) in assay [19], 20 µM (active) in [9] and 3.97 µM (active) in assay [18].

In the case of `CC(C)CC(=O)OCc1ccccc1`, the outcome in assay [1] and in assay [4] was inactive.
